In all, about 39,000 compounds went through this assay and about 500 (1.3%) were called active. This excerpt belongs to a sample that is enriched for actives.

This assay concerns S. aureus RN4220. Kind of assay: growth inhibition call (relative growth <= 0.2). The note with it: 50 µM.
Turning to `C=C(C)[C@@H]1CCC(C)=C[C@H]1c1c(OC)cc(C)cc1OC`, the growth inhibition call was “inactive”.

With `CNc1ccc(C(=O)C[C@@H](O)CC[C@@H](C)[C@H]2OC(=O)C[C@@H](O)CC(=O)C[C@@H](O)C[C@@H](O)C[C@@H](O)C[C@@H](O)C[C@@]3(O)C[C@@H](O)[C@H](C(=O)OC)[C@@H](C[C@@H](O[C@@H]4O[C@H](C)[C@@H](O)[C@H](N)[C@@H]4O)\C=C/C=C\C=C/C=C\C=C/C=C\C=C/[C@@H]2C)O3)cc1`, the growth inhibition call is “inactive”.

As for `CCn1nc(-c2cccnc2)nc2c(=O)n(C)c(=O)nc1-2`, the growth inhibition call was “active”.

For the compound `C=C(CCCCCCCCCCCCCCCC)OOC[C@@H](COP(=O)(ON)O[C@@H]1[C@H](O)[C@H](O)[C@@H](OP(=O)(O)ON)[C@H](OP(=O)(O)ON)[C@H]1O)OOC(=C)CC/C=C/C/C=C/C/C=C/C/C=C/CCCCC` (some centres not stated), the growth inhibition call is “inactive”.

For the compound `CCCCCCCCCCCCCCCC[n+]1ccccc1.[Cl-]`, the growth inhibition call was “inactive”.

For `C1CC2(CCN1)OCCO2`, the growth inhibition call was “inactive”.

Take `CCCC(=O)c1c(O)[nH]c(=O)[nH]c1=O`: the growth inhibition call was “inactive”.

Regarding `O=C1C=C2C(=CCOC2O)O1` (configuration not stated), the growth inhibition call is “active”.

As to `CC(=O)[O][Hg][c]1ccccc1`, the growth inhibition call is “inactive”.

Consider `O=[N+]([O-])c1ccc(N(CCO)CCO)c2c1no[n+]2[O-]`, for which the growth inhibition call was “active”.

As to `CN1C[C@H](C(=O)N[C@]2(C)O[C@@]3(O)[C@@H]4CCCN4C(=O)[C@H](Cc4ccccc4)N3C2=O)C=C2c3cccc4[nH]cc(c34)C[C@H]21`, the growth inhibition call was “inactive”.

For `CC(=O)OC1CC(OC2C(O)CC(OC3C(O)CC(OC4CCC5(C)C(CCC6C5CC(O)C5(C)C(C7=CC(=O)OC7)CCC65O)C4)OC3C)OC2C)OC(C)C1OC1OC(CO)C(O)C(O)C1O` (configuration not stated), the growth inhibition call was “inactive”.

Consider `O=C(O)C[C@H]1CC[C@@H]2NC[C@H](O)COC[C@H]2O1`, for which the growth inhibition call is “inactive”.

Take `CN1C(=O)[C@@]23C[C@]4([C@@]56C[C@]78SS[C@](CO)(C(=O)N7[C@@H]5Nc5ccccc56)N(C)C8=O)c5ccccc5N[C@H]4N2C(=O)[C@@]1(CO)SS3`: the growth inhibition call was “active”.

As for `COCCCNC(=O)C1[C@@H]2CC[C@H]1CNC2` (some centres not stated), the growth inhibition call is “inactive”.

As for `CN[C@@H]1[C@@H](O)[C@@H](O[C@@H]2[C@H](O)[C@@H](O[C@H]3O[C@H]([C@@H](C)O)[C@@H](O)[C@H](O)[C@H]3N)[C@H](N)C[C@@H]2N)OC[C@]1(C)O`, the growth inhibition call was “inactive”.

For the compound `CC[C@@]1(O)C[C@H](O[C@H]2C[C@H](N(C)C)[C@H](O)[C@H](C)O2)c2c(cc3c(c2O)C(=O)c2c(O)ccc(O)c2C3=O)[C@H]1C(=O)OC`, the growth inhibition call was “inactive”.

For `O=C(O)C=CC(=O)O.c1ccc2nc(N3CCNCC3)ccc2c1`, the growth inhibition call is “inactive”.

As for `[O-][n+]1ccccc1[S][Zn][S]c1cccc[n+]1[O-]`, the growth inhibition call was “active”.

Regarding `O=C1C=C2C(=CCO[C@@H]2O)O1`, the growth inhibition call was “inactive”.

For the compound `COP(=S)(OC)Oc1ccc(Sc2ccc(OP(=S)(OC)OC)cc2)cc1`, the growth inhibition call is “inactive”.

As to `CNC(C)C(O)c1ccccc1.Cl` (configuration not stated), the growth inhibition call was “inactive”.

`C[C@H]1O[C@H](C[N+](C)(C)C)C[C@@H]1O`: the growth inhibition call is “inactive”.

As to `CC[C@@H](N)[C@@H](O)c1ccc(O)c(O)c1`, the growth inhibition call was “inactive”.

`CC1OC(OC2C(O)C(O)C(O)C(O)C2O)C(N)CC1NC(=N)C(=O)O.Cl` (configuration not stated): the growth inhibition call is “inactive”.

As to `OCC(Br)(Br)Br`, the growth inhibition call was “inactive”.

Turning to `CCO[C@H]1[C@H]2CC[C@@H]1NC2`, the growth inhibition call was “inactive”.

For `Oc1ccccc1-c1ccccc1O`, the growth inhibition call is “inactive”.

Take `CO[C@@H]1C=C[C@@H]2[C@H]1N2CCCO` (some centres not stated): the growth inhibition call was “inactive”.

Take `C[C@H]1O[C@H](O[C@H]2[C@H](O)[C@@H](O)[C@@H](O)[C@H](O)[C@@H]2O)[C@@H](N)C[C@@H]1NC(=N)C(=O)O`: the growth inhibition call is “inactive”.

As to `O=[N+]([O-])c1cc([As](=O)(O)O)ccc1O`, the growth inhibition call is “inactive”.

Consider `O=[N+]([O-])c1ccc(O)c([N+](=O)[O-])c1`, for which the growth inhibition call was “active”.

On to `CCNS(=O)(=O)C(F)(F)C(F)(F)C(F)(F)C(F)(F)C(F)(F)C(F)(F)C(F)(F)C(F)(F)F`, for which the growth inhibition call was “inactive”.

As for `O=[N+]([O-])c1ccc([As](=O)(O)O)cc1`, the growth inhibition call was “inactive”.

Consider `CC(=O)N[C@@H]1[C@H](O[C@@H]2O[C@H](C[C@@H](O)[C@H]3O[C@@H](n4ccc(=O)[nH]c4=O)[C@H](O)[C@@H]3O)[C@H](O)[C@H](O)[C@H]2NC(=O)/C=C/CCCCCCCCC(C)C)O[C@@H](CO)[C@H](O)[C@H]1O`, for which the growth inhibition call was “active”.

Consider `CCCC12CNCC(C)(CNC1)C2=O`, for which the growth inhibition call is “inactive”.

As to `CCCCC(=O)N1C[C@@H]2CCNC[C@@H]21`, the growth inhibition call was “inactive”.

Take `C[C@@H](CN)CC(=O)O`: the growth inhibition call is “inactive”.

`CN[C@@H]1[C@@H](O)[C@@H](O[C@@H]2[C@@H](O)[C@H](O[C@H]3O[C@H](CN)CC[C@H]3N)[C@@H](N)C[C@H]2N)OC[C@]1(C)O.CN[C@@H]1[C@@H](O)[C@@H](O[C@@H]2[C@@H](O)[C@H](O[C@H]3O[C@H]([C@@H](C)N)CC[C@H]3N)[C@@H](N)C[C@H]2N)OC[C@]1(C)O.CN[C@@H]1[C@@H](O)[C@@H](O[C@@H]2[C@@H](O)[C@H](O[C@H]3O[C@H]([C@@H](C)NC)CC[C@H]3N)[C@@H](N)C[C@H]2N)OC[C@]1(C)O`: the growth inhibition call was “inactive”.

On to `CC(C)c1cc2c(c(O)c1O)C1(C(=O)O)CCCC(C)(C)C1CC2` (configuration not stated), for which the growth inhibition call was “inactive”.

In the case of `CCn1cnc2c(Nc3cccc(Cl)c3)nc(N[C@@H]3CCCC[C@@H]3N)nc21`, the growth inhibition call was “inactive”.

In the case of `CC(C)(C)C(=O)C(Oc1ccc(Cl)cc1)n1cncn1` (configuration not stated), the growth inhibition call was “inactive”.

With `COc1ccc(CN2CCNCC2)c(OC)c1OC.Cl.Cl`, the growth inhibition call is “inactive”.

Consider `C[C@@H](N)Cc1c[nH]c2ccc(O)cc12`, for which the growth inhibition call is “inactive”.

For the compound `C=C[C@H]1[C@H](O[C@@H]2O[C@H](CO)[C@@H](O)[C@H](O)[C@H]2O)OC=C2C(=O)OCC[C@H]21`, the growth inhibition call was “inactive”.

For the compound `CCCCCCCCCCCCCCCC[N+](C)(C)C.[Br-]`, the growth inhibition call is “inactive”.

For `CO[C@H]1[C@@H](O)C[C@@H](O[C@H]2[C@@H](O)C[C@@H](O[C@H]3[C@@H](O)C[C@@H](O[C@H]4CC[C@@]5(C)[C@@H](CC[C@H]6[C@@H]5C[C@@H](O)[C@@]5(C)[C@H](C7=CC(=O)OC7)CC[C@@]65O)C4)O[C@@H]3C)O[C@@H]2C)O[C@@H]1C`, the growth inhibition call is “inactive”.

In the case of `CCC(C(=O)[O-])C1CCC(C)C(C(C)C(O)C(C)C(=O)C(CC)C2OC3(C=CC(O)C4(CCC(C)(C5CCC(O)(CC)C(C)O5)O4)O3)C(C)CC2C)O1.[Na+]` (configuration not stated), the growth inhibition call is “active”.

In the case of `CN(C)C(=O)CCC(=O)N1C[C@H]2C[C@@H]1CN2`, the growth inhibition call was “inactive”.

Consider `C[C@H]1CN([C@@H](C)CO)C(=O)CCCn2nncc2CO[C@@H]1CN(C)C(=O)Oc1ccc2ccccc2c1`, for which the growth inhibition call was “inactive”.

`CO[C@@H]1C[C@@H](C[C@H]2CC[C@H](C)[C@H]([C@@H](C)C(=O)O)O2)O[C@]2(O[C@](C)([C@H]3CC[C@@](C)([C@H]4O[C@@H]([C@H]5O[C@@](O)(CO)[C@H](C)C[C@@H]5C)C[C@@H]4C)O3)C[C@H]2C)[C@@H]1C`: the growth inhibition call is “active”.

Turning to `O=[As]O[As]=O` (configuration not stated), the growth inhibition call is “inactive”.

Regarding `c1ccc2cc3c(cc2c1)-c1cccc2cccc-3c12`, the growth inhibition call is “inactive”.

With `CC(C)=CCCC1(C)C=Cc2c(O)c3c(c(CC=C(C)C)c2O1)OC12C(=CC4CC1C(C)(C)OC2(CC=C(C)C(=O)O)C4=O)C3=O` (configuration not stated), the growth inhibition call is “inactive”.

As to `CNC1C(O)C(OC2C(N)CC(N)C(OC3OC(C(C)O)C(O)C(O)C3N)C2O)OCC1(C)O` (configuration not stated), the growth inhibition call is “active”.

On to `CC(C)CC(CN)CC(=O)O` (configuration not stated), for which the growth inhibition call was “inactive”.

`CCCCS(=O)(=O)N1C[C@H]2CNC[C@@H]2C1`: the growth inhibition call was “inactive”.

For `Cc1cc[n+](C)cc1`, the growth inhibition call is “inactive”.

As for `NCCO.NCCO.O[AsH]O[AsH]O` (configuration not stated), the growth inhibition call is “inactive”.

In the case of `N[C@@]1(C(=O)O)CC[C@@H](C(=O)O)C1.N[C@]1(C(=O)O)CC[C@H](C(=O)O)C1`, the growth inhibition call was “inactive”.

Regarding `O.O.O.O=C([O-])C1[O][Sb]2[O]C(=O)C([O]2)C(C(=O)[O-])[O][Sb]2[O]C(=O)C1[O]2.[K+].[K+]` (configuration not stated), the growth inhibition call is “inactive”.

On to `CN1C(=O)[C@]23CC4=CC=C[C@H](O)[C@H]4N2C(=O)[C@@]1(CO)SS3`, for which the growth inhibition call was “inactive”.

These data come from the antibiotic and cytotoxicity screens of Wong et al. (2023).
